SMILES strings stand for the structures. Inconclusive results are not listed. Active and inactive are the calls of the source. Calls follow the shape of the dose curve; as a rule, active = well fitted inhibition curve with a large enough effect; inconclusive = small, poorly fitted or top-dose-only effect; inactive = flat fitted curve, though single readings scatter.
% is scaled to controls: 0 for no effect and ±100 for the full control effect; potency is read from the fitted curve at half-maximal effect.

The assay relates to HEK293. Kind of assay: Cytotoxic Profiling of Annotated Libraries Using Quantitative High-Throughput Screening (AID 1296008). Also: nearly all actives have a fitted effect of over 60% in size. The settings on record: Five cell lines viability, CellTiter-Glo ATP luminescence, 48-72 h; max response: stronger effect = lower value. In outline: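 Cells exposed to compounds for 48 or 72 hr at 37 degrees Celsius. Viability read as ATP-coupled luminescence with CellTiter-Glo after 10 min at room temperature.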
(In general: Cellular ATP, detected with luciferase, serves as a proxy for viable cell number.)
Turning to `Cc1cc(C)nc(NS(=O)(=O)c2ccc(NC(=S)NC(=O)COc3ccc(Br)cc3Cl)cc2)n1`, the max response was 2.6% (inactive).

`C=C(C(=O)O)C1CCC2(C)CCC(O)C(C)(O)C2C1` (centres undefined): the max response is -0.305% (inactive).

As to `CC1(C)CC[C@]2(C(=O)O[C@@H]3O[C@H](CO)[C@@H](O)[C@H](O)[C@H]3O)CC[C@]3(C)C(=CCC4[C@@]5(C)C[C@@H](O)[C@H](O)C(C)(C)C5CC[C@]43C)C2[C@@H]1O` (some centres undefined), the max response was 0.957% (inactive).

For `CCOC(=O)Nc1cc(-c2ccc(C)c(NS(C)(=O)=O)c2)nn2c(C)nnc12`, the Potency is 4110 nM (active).

Turning to `O=C(c1ccc2nccnc2c1)N1CCCCC1`, the max response is -81.1% (inactive).

For the molecule `COc1cc(C(=O)NC2CCN(C)CC2)ccc1Nc1ncc2c(n1)N(C1CCCC1)CC(F)(F)C(=O)N2C`, the Potency was 14.6 nM (active).

With `C/C(=C\C=C\C(C)C1CCC2(C)C3CCC4C(C)(C)C(=O)CCC45CC35CCC12C)C(=O)O` (centres undefined), the max response was -1.63% (inactive).

`Cc1cc(OCc2nc(-c3ccccc3Cl)cs2)ccc1OCC(=O)O`: the max response is -1.87% (inactive).

Turning to `CCc1cnn2c(NCc3ccc[n+]([O-])c3)cc(N3CCCCC3CCO)nc12` (centres undefined), the Potency is 13 nM (active).

As for `OC[C@H]1O[C@@H](OCCc2ccccc2)[C@H](O[C@@H]2OC[C@](O)(CO)[C@H]2O)[C@@H](O)[C@@H]1O`, the max response is -11.4% (inactive).

For the molecule `CCOCc1nc2c(N)nc3ccccc3c2n1CC(C)(C)O`, the max response is -5.94% (inactive).

As to `CC(=O)OC1C(O)C2C(C)C3=CC(=O)OC3(O)CC2C2(C)CCCC(C)(CO)C12` (centres undefined), the max response was -10% (inactive).

In the case of `C=C(C(=O)O)C1CCC2(C)CCC(O)C(=C)C2C1` (centres undefined), the max response was -0.847% (inactive).

For `CC(=O)C1=CCC2C3CCC4CC(O[C@@H]5O[C@H](CO)[C@@H](O[C@@H]6O[C@@H](C)[C@H](O)[C@@H](O)[C@H]6O)[C@H](O)[C@H]5O[C@@H]5O[C@H](CO)[C@@H](O)[C@H](O)[C@H]5O)CCC4(C)C3CCC12C` (some centres undefined), the max response is -11.1% (inactive).

Source of the values: PubChem BioAssay (NCATS).
